In PubChem BioAssay (EPA / NIEHS):
Where “and” joins values, the source holds several entries; their conditions need not be identical. Identical values can stand only once. Some structures have more than one record in an assay (separate samples or runs), and their calls can disagree. Calls of active or inactive are those of the source. Rule for the calls: active = hit-call score of the fitted dose curve at least 0.9, where 1 is the maximum; inactive = score below 0.9.

Columns and labels:
[1] = read-out: Interleukin-1 alpha (IL1a), IL1A (gene 3552); test: BSK_KF3CT_IL1a: BioMAP Diversity Plus: KF3CT Assay for Interleukin-1 alpha (IL1a) Biomarker Activity (AID 2283070); settings: primary human keratinocytes with fibroblasts; actives raise or lower the signal
Procedure, shortened: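 Primary skin co-culture (keratinocytes, foreskin fibroblasts), 24 h exposure; ELISA for IL-1a; bidirectional curve fit vs DMSO.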

[2] = read-out: TIMP metallopeptidase inhibitor 2 (TIMP2), TIMP2 (gene 7077); test: BSK_KF3CT_TIMP2: BioMAP Diversity Plus: KF3CT Assay for TIMP metallopeptidase inhibitor 2 (TIMP2) Biomarker Activity (AID 2283071); settings: primary human keratinocytes with fibroblasts; actives raise or lower the signal
Procedure, shortened: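 Chemicals were dosed onto human skin primary co-cultures of keratinocytes and foreskin fibroblasts, and TIMP-2 was measured by ELISA after 24 hours. Activity in either direction was fitted relative to DMSO.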

[3] = read-out: Transforming growth factor beta 1 (TGFb1), TGFB1 (gene 7040); test: BSK_KF3CT_TGFb1: BioMAP Diversity Plus: KF3CT Assay for Transforming growth factor beta 1 (TGFb1) Biomarker Activity (AID 2283072); settings: primary human keratinocytes with fibroblasts; actives raise or lower the signal
Procedure, shortened: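 KF3CT co-culture (keratinocytes + fibroblasts), 24 h exposure → TGF-b1 ELISA → bidirectional fit, DMSO = baseline. Parallel SRB total-protein staining (0.1% SRB, 10% TCA fixation, 560 nm) for cytotoxicity.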

[4] = read-out: C-C motif chemokine 2 (Homo sapiens) (UniProt P13500); test: BSK_KF3CT_MCP1: BioMAP Diversity Plus: KF3CT Assay for Monocyte Chemoattractant Protein 1 (MCP1/CCL2) Biomarker Activity (AID 2283073); settings: primary human keratinocytes with fibroblasts; actives raise or lower the signal
Procedure, shortened: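 KF3CT skin co-culture (keratinocytes/foreskin fibroblasts), 24 h post-dose; MCP-1 by ELISA; gain/loss of signal fit bidirectionally vs DMSO baseline.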

[5] = read-out: Matrix Metallopeptidase 9 (MMP9), MMP9 (gene 4318); test: BSK_KF3CT_MMP9: BioMAP Diversity Plus: KF3CT Assay for Matrix Metallopeptidase 9 (MMP9) Biomarker Activity (AID 2283074); settings: primary human keratinocytes with fibroblasts; actives raise or lower the signal;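 for AC50: MMP9 protein level quantified by ELISA in the co-culture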
Procedure, shortened: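 ELISA read-out of MMP-9 at 24 h post-dosing in a co-culture of human skin keratinocytes and foreskin fibroblasts. Gain or loss of signal was fitted in both directions against DMSO.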

[6] = read-out: urokinase plasminogen activator (uPA), PLAU (gene 5328); test: BSK_KF3CT_uPA: BioMAP Diversity Plus: KF3CT Assay for urokinase plasminogen activator (uPA) Biomarker Activity (AID 2283075); settings: primary human keratinocytes with fibroblasts; actives raise or lower the signal
Procedure, shortened: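 Skin co-culture (keratinocytes + foreskin fibroblasts), human primary; 24 h post-dose; uPA by ELISA; gain/loss fit vs DMSO baseline.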

[7] = read-out: E-selectin (Homo sapiens) (UniProt P16581); test: BSK_LPS_Eselectin: BioMAP Diversity Plus: LPS Assay for Eselectin Biomarker Activity (AID 2283077); settings: primary human HUVEC with PBMC; actives raise or lower the signal
Procedure, shortened: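 ELISA readout of E-selectin, 24 h post-dose, HUVEC + PBMC co-culture (LPS system). Gain or loss of signal vs DMSO baseline, bidirectional fit.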

[8] = read-out: Interleukin-8 (IL8), CXCL8 (gene 3576); test: BSK_LPS_IL8: BioMAP Diversity Plus: LPS Assay for Interleukin-8 (IL8) Biomarker Activity (AID 2283078); settings: primary human HUVEC with PBMC; actives raise or lower the signal
Procedure, shortened: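 HUVEC + PBMC co-culture, LPS-activated; test chemicals dosed, IL-8 read by ELISA at 24 h. Bidirectional curve fit vs DMSO baseline (gain or loss of signal).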

[9] = BSK_LPS_SRB: Viability Assessment in the BioMAP Diversity Plus: LPS Assay (AID 2283079); settings: primary human HUVEC with PBMC;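 note: total protein by sulforhodamine B absorbance as a cytotoxicity measure; measured one day after compound addition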
Procedure, shortened: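 HUVEC + PBMC co-culture, LPS-stimulated; compound 24 h. 10% TCA fix, 0.1% SRB stain, A560. Bidirectional fit vs DMSO.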

CD40, CD40 (gene 958) = test: BSK_LPS_CD40: BioMAP Diversity Plus: LPS Assay for CD40 Biomarker Activity (AID 2283076); settings: primary human HUVEC with PBMC; actives raise or lower the signal
Procedure, shortened: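 ELISA readout of CD40 in HUVEC/PBMC co-culture (BSK_LPS system), 24 h post-dosing; bidirectional curve fit, DMSO baseline; parallel SRB total-protein staining for cytotoxicity.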

Measured: AC50

E-selectin (Homo sapiens), sequence (P16581 whole entry, looked up): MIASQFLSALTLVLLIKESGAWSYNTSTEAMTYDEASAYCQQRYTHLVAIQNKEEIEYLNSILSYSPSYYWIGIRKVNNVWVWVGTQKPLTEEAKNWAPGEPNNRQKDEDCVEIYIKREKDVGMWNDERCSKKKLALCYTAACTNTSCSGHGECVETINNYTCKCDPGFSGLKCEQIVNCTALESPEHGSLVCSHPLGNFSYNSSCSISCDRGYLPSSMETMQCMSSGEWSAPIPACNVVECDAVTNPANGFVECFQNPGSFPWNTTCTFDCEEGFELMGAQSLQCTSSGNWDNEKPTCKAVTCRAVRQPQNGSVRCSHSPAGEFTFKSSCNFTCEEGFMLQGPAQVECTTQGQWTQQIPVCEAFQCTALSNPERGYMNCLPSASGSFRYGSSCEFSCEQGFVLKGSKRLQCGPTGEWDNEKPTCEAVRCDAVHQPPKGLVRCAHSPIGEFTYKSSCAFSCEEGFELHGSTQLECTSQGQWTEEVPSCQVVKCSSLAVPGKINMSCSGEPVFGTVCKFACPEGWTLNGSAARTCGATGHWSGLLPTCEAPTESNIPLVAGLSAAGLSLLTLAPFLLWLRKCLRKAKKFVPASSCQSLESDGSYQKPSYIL

CC1(C)CC(O)CC(C)(C)N1[O]
inactive: [1] | [2] | [3] | [4] | [5] | [6] | [7] | [8]

Oc1ccc(/C=C/c2cc(O)cc(O)c2)cc1
active: [1] 3.97 µM | [2] 8.83 µM | [4] 20 µM | [5] 16 µM
inactive: [3] | [6] | [7] | [8]

CC/C=C\C/C=C\C/C=C\CCCCCCCC(=O)OC
active: [1] 12.2 µM | [2] 7.17 µM | [3] 6.41 µM | [4] 5.29 µM | [5] 12.2 µM | [6] 20 µM | [7] 30.1 µM | [8] 29 µM | [9] 27.8 µM

CC=C(C)C(C)=O
inactive: [1] | [2] | [3] | [4] | [5] | [6] | [7] | [8]

CCCCCCCCCCCC(=O)N(C)CC(=O)O
inactive: [1] | [2] | [4] | [5] | [6] | [7] | [8]

CC=C(C)C=CC=C(C)C
inactive: [2] | [3] | [4] | [7] | [8] | [9]
active: [1] 0.016 µM | [5] 20 µM | [6] 3.13 µM

CCN1CN(CC)CN(CC)C1
inactive: [1] | [2] | [3] | [4] | [5] | [6] | [7] | [8]

c1ccc2sc(SSN3CCOCC3)nc2c1
inactive: [2] | [3] | [7] | [8] | [9]
active: [1] 12.2 µM | [4] 12.2 µM | [5] 12.6 µM | [6] 12.9 µM

CCCCC1C(=O)N(c2ccccc2)N(c2ccccc2)C1=O
inactive: [1] | [2] | [3] | [4] | [5] | [6] | [7] | [8] | [9]

Oc1ccccc1Cc1ccccc1O
inactive: [1] | [2] | [4] | [5] | [6] | [7] | [8] | [9]

Nc1cccc(N)n1
inactive: [1] | [2] | [3] | [4] | [5] | [6] | [7] | [8]

C[N+](C)(C)CCCNS(=O)(=O)C(F)(F)C(F)(F)C(F)(F)C(F)(F)C(F)(F)C(F)(F)C(F)(F)C(F)(F)F
active: [5] 30 µM and 44.7 µM | CD40, CD40 (gene 958) 42.8 µM and 25.4 µM | [7] 48.1 µM | [8] 31.3 µM and 39.7 µM | [9] 22.5 µM and 33.8 µM
inactive: [1] | [2] | [4] | [6] | [7]

COC(OC)(C(=O)c1ccccc1)c1ccccc1
inactive: [1] | [2] | [3] | [4] | [5] | [6] | [7]
active: [8] 0.016 µM

COc1ccc(C(=O)c2ccccc2)c(O)c1
inactive: [1] | [2] | [3] | [4] | [6] | [7] | [8] | [9]
active: [5] 20 µM

CC(CCC(=O)O)(c1ccc(O)cc1)c1ccc(O)cc1
inactive: [1] | [2] | [4] | [5] | [6] | [7] | [8]

C=C(C)C(=O)OCCCCCCCCCCCC
inactive: [1] | [2] | [3] | [4] | [5] | [6] | [7] | [8]

CC/C=C\CCOC(=O)c1ccccc1O
active: [1] 30.2 µM | [2] 14.7 µM | [3] 14.5 µM | [6] 29.8 µM | [7] 38.1 µM | [8] 33.5 µM | [9] 30.7 µM
inactive: [4] | [5]

Clc1cc(Cl)c(Cl)c(Cl)c1Cl
active: [2] 20 µM
inactive: [1] | [3] | [4] | [5] | [6] | [7] | [8] | [9]

CC(C)CCCCCOC(=O)CS
inactive: [1] | [2] | [3] | [4] | [5] | [6] | [7] | [8]

Nc1nc(N)nc(-c2ccccc2)n1
inactive: [1] | [2] | [4] | [5] | [6] | [7] | [8] | [9]

O=C1CCCCCCCCCCCN1
inactive: [1] | [2] | [3] | [4] | [5] | [6] | [7] | [8] | [9]

CCCCCCC=O
inactive: [1] | [2] | [3] | [4] | [5] | [6] | [7] | [8]

O=C(Cl)c1c(Cl)c(Cl)c(C(=O)Cl)c(Cl)c1Cl
inactive: [1] | [2] | [3] | [4] | [5] | [6] | [7] | [8]

O=C(Oc1ccccc1)c1ccccc1C(=O)Oc1ccccc1
inactive: [1] | [2] | [3] | [4] | [5] | [6] | [7] | [8]

CC(C)[N+](C)(CCOC(=O)C1c2ccccc2Oc2ccccc21)C(C)C
inactive: [1] | [2] | [3] | [4] | [5] | [6] | [7] | [8]

O=C(O)C(F)(F)C(F)(F)C(F)(F)C(F)(F)C(=O)O
active: [8] 30 µM
inactive: [1] | [2] | [4] | [5] | [6] | CD40, CD40 (gene 958) | [7] | [8]

CC(C)C(=O)OCCc1ccccc1
inactive: [1] | [2] | [4] | [5] | [6] | [7] | [8]

Fc1ccc(Br)cc1
inactive: [1] | [2] | [3] | [4] | [5] | [6] | [7] | [8]

CCCCCCCCC(CO)CCCCCC (stereo unspecified)
inactive: [1] | [2] | [3] | [4] | [5] | [6] | [7] | [8]

CCCC(C)C(=O)OCC (stereo unspecified)
inactive: [1] | [2] | [4] | [5] | [6] | CD40, CD40 (gene 958) | [7] | [8] | [9]

c1ccc(Nc2cccc3ccccc23)cc1
active: [1] 29.8 µM and 28.6 µM | [2] 34.5 µM and 33.3 µM | [4] 28.8 µM and 26.7 µM | [5] 31.3 µM and 31.7 µM | [6] 33.8 µM and 32.2 µM | CD40, CD40 (gene 958) 22.9 µM and 30.7 µM | [8] 24.5 µM and 20 µM
